We go through 17 compounds from PubChem BioAssay (NCI).

Molecules are shown by their SMILES. About 83,000 compounds went through this panel and 20% of them were active in at least one assay; those are over-represented in the sample as a whole.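 The endpoint reported here, percent growth, reads 100 for growth as untreated, 0 for no net growth and -100 for all cells dead.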 Unmarked numbers belong to inactive results. Activity calls are given as the source filed them. How the source made its calls: active means growth percent below 10; inactive means the rest.

Among the test systems are DU-145 prostate; K-562 leukemia; MALME-3M melanoma; RXF 393 renal; SF-268 CNS; SF-295 CNS; SF-539 CNS; UACC-257 melanoma; M14 melanoma; MDA-MB-231 breast.
Holding throughout (assay): NCI-60 one-dose screen, 48 h (100 = growth as untreated, 0 = no growth, -100 = all killed)
Holding throughout (settings): 10 µM

Consider `CCCCNC(=O)C(=O)NCCCC`, for which the growth in the test with DU-145 prostate is 103%; in the test with K-562 leukemia it was 108%; in the test on MALME-3M melanoma it was 95.4%; in the test on RXF 393 renal it was 107%; in the test with SF-268 CNS, 97.9%; with SF-295 CNS, 102%. Further, the values for the growth in the test with SF-539 CNS, in the test on UACC-257 melanoma and with M14 melanoma were 101%, 105% and 104%, respectively.
Consider `Nc1nc2c(c(-c3nc(N)nc4c3CCc3ccccc3-4)n1)CCc1ccccc1-2`, for which the growth in the test on DU-145 prostate is 107%; with K-562 leukemia, 99.2%; in the test with MALME-3M melanoma, 85.3%; in the test on RXF 393 renal, 115%; with SF-268 CNS, 103%; in the test with SF-295 CNS, 99.5%. Further, the growth in the test on SF-539 CNS was 93.1%; in the test with UACC-257 melanoma it was 109%; in the test with M14 melanoma, 105%.
For `COc1ccccc1NC(=O)C1=C(C)NC(C)=C(C(=O)Nc2ccccc2OC)C1c1cccc([N+](=O)[O-])c1`, the growth in the test on DU-145 prostate was 84.1%; in the test on K-562 leukemia, 57.3%; with MALME-3M melanoma, 84.7%; in the test on RXF 393 renal, 79.2%; in the test with SF-268 CNS, 67%; with SF-295 CNS, 49.5%. Further, the values for the growth in the test on SF-539 CNS, with UACC-257 melanoma and with M14 melanoma were 75.2%, 92.3% and 76.5%, respectively.
Turning to `CC1(O)OC(COc2ccc(Cl)cc2)COC1O` (stereo not drawn), the growth with DU-145 prostate is 108%; in the test with K-562 leukemia, 104%; in the test on MALME-3M melanoma, 99.2%; in the test with RXF 393 renal, 107%; in the test with SF-268 CNS, 104%; in the test with SF-295 CNS, 103%. Also, the growth in the test on SF-539 CNS is 97.3%; in the test on UACC-257 melanoma it was 95.7%; in the test with M14 melanoma, 109%.
With `c1c(-c2cc(C3CC3)[nH]n2)n[nH]c1C1CC1`, the growth with DU-145 prostate was 111%; with K-562 leukemia, 70.9%; with MALME-3M melanoma it was 92.2%; in the test on RXF 393 renal it was 108%; in the test on SF-268 CNS it was 107%; in the test with SF-295 CNS, 98%. Further, the growth in the test with SF-539 CNS is 101%; in the test with UACC-257 melanoma it was 90.8%; with M14 melanoma, 98.9%.
Regarding `CS(=O)CC1=NC(=N)N=C1CS(C)=O` (stereo not drawn), the growth in the test on DU-145 prostate was 111%; with K-562 leukemia, 99.4%; in the test with MALME-3M melanoma it was 98%; in the test with RXF 393 renal it was 107%; in the test with SF-268 CNS it was 106%; in the test on SF-295 CNS, 98.1%. Moreover, the growth with SF-539 CNS is 99.5%; in the test on UACC-257 melanoma, 86.6%; in the test on M14 melanoma, 105%.
As for `O=C(O)c1ccc(S(=O)(=O)O)cc1`, the growth in the test with DU-145 prostate is 133%; in the test with K-562 leukemia, 114%; in the test with MALME-3M melanoma, 97.2%; in the test on MDA-MB-231 breast it was 107%; in the test on SF-268 CNS it was 123%; with SF-295 CNS it was 107%. Also, the growth with SF-539 CNS is 97.9%; with M14 melanoma, 117%.
As to `CC(C)=C(NC(=O)c1ccccc1)C(=O)O`, the growth was 106% with DU-145 prostate; 102% in the test on K-562 leukemia; 99% in the test on MALME-3M melanoma; 103% with RXF 393 renal; 96.1% in the test with SF-268 CNS; 116% in the test on SF-295 CNS. Moreover, the results for the growth with SF-539 CNS, in the test with UACC-257 melanoma and with M14 melanoma were 110%, 97.5% and 108%, respectively.
Regarding `CCCCCC(C)(CC(=O)O)CC(=O)O`, the growth in the test with DU-145 prostate was 122%; in the test with K-562 leukemia, 106%; with MDA-MB-231 breast, 138%; in the test on RXF 393 renal, 101%; in the test on SF-268 CNS, 122%; in the test on SF-539 CNS, 105%. In addition, the growth in the test on UACC-257 melanoma is 101%; with M14 melanoma it was 109%.
As to `O=C(c1ccc(O)cc1)c1ccc(O)cc1`, the growth is 110% in the test with DU-145 prostate; 102% in the test with K-562 leukemia; 125% in the test on MDA-MB-231 breast; 113% with RXF 393 renal; 102% in the test on SF-268 CNS; 102% with SF-295 CNS. Also, the growth in the test with SF-539 CNS is 100%; in the test with UACC-257 melanoma, 96.2%; in the test on M14 melanoma it was 98.7%.
Take `CC1=NN(c2ccccc2)C(=O)/C1=C\N1CC(=O)NC1=S`: the growth in the test with DU-145 prostate was 106%; in the test with K-562 leukemia, 104%; in the test with MDA-MB-231 breast, 98.3%; in the test with RXF 393 renal it was 108%; in the test with SF-268 CNS it was 101%; with SF-295 CNS, 104%. Besides, the growth was 109% in the test on SF-539 CNS, 90.6% with UACC-257 melanoma and 103% in the test on M14 melanoma.
With `O=C(CCl)Nc1ccc2c(c1)C(=O)c1ccc(NC(=O)CCl)cc1C2=O`, the growth is -55.7% (active) in the test on DU-145 prostate; -14.9% (active) in the test with K-562 leukemia; -48.2% (active) in the test with MDA-MB-231 breast; -86% (active) with RXF 393 renal; -66.6% (active) in the test on SF-268 CNS; -22.6% (active) with SF-295 CNS. Moreover, the growth with SF-539 CNS was -92.2% (active); with UACC-257 melanoma it was -12.2% (active); with M14 melanoma, -55.5% (active).
In the case of `CN(C)CCN(C)CC(C)(C)C(=O)/C=C/c1ccc(Cl)cc1`, the growth in the test with DU-145 prostate was 6.16% (active); with K-562 leukemia it was 4.79% (active); in the test on MALME-3M melanoma, -27.7% (active); in the test on RXF 393 renal, -82.8% (active); in the test with SF-295 CNS, 20.5%; in the test with SF-539 CNS, -25.9% (active). For the same compound, the growth is 23.1% in the test with UACC-257 melanoma and -64.4% (active) in the test on M14 melanoma.
`CC(=O)OC(C(=O)O)c1ccccc1` (stereo not drawn): the growth in the test on DU-145 prostate was 106%; with K-562 leukemia, 108%; in the test on MDA-MB-231 breast, 105%; in the test on RXF 393 renal, 112%; in the test with SF-268 CNS, 101%; with SF-295 CNS, 113%. For the same compound, the growth in the test on SF-539 CNS was 111%; in the test on UACC-257 melanoma, 106%; in the test with M14 melanoma, 110%.
Regarding `CNc1nc(NC)c2cn[nH]c2n1`, the growth in the test on DU-145 prostate is 113%; in the test with K-562 leukemia, 104%; with MDA-MB-231 breast, 108%; with RXF 393 renal, 101%; in the test on SF-268 CNS, 114%; with SF-295 CNS it was 98.4%. Besides, the growth is 103% in the test with SF-539 CNS and 102% in the test with M14 melanoma.
In the case of `O=c1[nH][nH]c(=O)c2cc([N+](=O)[O-])ccc12`, the growth is 126% with DU-145 prostate; 98.9% with K-562 leukemia; 106% in the test with MDA-MB-231 breast; 109% with RXF 393 renal; 111% in the test on SF-268 CNS; 117% in the test on SF-295 CNS. The growth is 108% with SF-539 CNS, 110% with UACC-257 melanoma and 99.9% in the test with M14 melanoma.
For `Cc1cc(N2CCC(N3CCCC3)CC2)nc(/N=C(\N)Nc2ccc(Cl)c(Cl)c2)n1`, the growth with DU-145 prostate was 16.3%; with K-562 leukemia it was -44.4% (active); in the test on MDA-MB-231 breast, -58.1% (active); in the test with RXF 393 renal, -69.7% (active); in the test with SF-268 CNS, -4.09% (active); with SF-295 CNS it was -96.2% (active). Moreover, the growth is -84.7% (active) in the test on SF-539 CNS and -78.5% (active) in the test on UACC-257 melanoma.
